From PubChem BioAssay AID360 (National Center for Advancing Translational Sciences (NCATS), 2006)
The campaign covered roughly 48,000 compounds. About 550 (1.1%) were called active. Another 4% or so got no clear call; they are omitted. For the sample, actives were picked, then their nearest neighbours and some compounds at random. A number with no mark means an inactive call. Rule as the data show it: active = potency below about 15 µM; inconclusive = mostly about 16 µM to 33 µM; inactive = weaker than that.

biological target: Lysosomal acid glucosylceramidase (Homo sapiens) (UniProt P04062); assay: Glucocerebrosidase; settings: purified enzyme, resorufin glucoside fluorescence (screen aimed at inhibitors), 20 min;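 also: the screen sought inhibitors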
Description: NCGC Assay Overview: Beta-glucocerebrosidase catalyzes the hydrolysis of beta-glucocerebroside to glucose and ceramide. The inherited deficiency of beta-glucocerebrosidase results in Gaucher disease, which is characterized by a wide variety of symptoms including hepatosplenomegaly, anemia, thrombocytopenia, bony lesions and bone marrow infiltration with characteristic storage cells, known as Gaucher cells. There are also forms of the disorder affecting the central nervous system. Patients with the same genotypes can manifest with diverse clinical presentations and it is believed that improper folding and trafficking of beta-glucocerbrosidase may contribute to the phenotypes observed. Low molecular weight molecules, acting as chaperones, may potentially restore trafficking of misfolded beta-glucocerebrosidase from the endoplasmic reticulum to the lysosomes, thereby enhancing functional lysosomal beta-glucocerebrosidase activity. Using normal beta-glucocerebrosidase, an assay was developed to screen for small molecule inhibitors that could potentially act as molecular chaperones on the mutant forms [developed with NIH investigator Dr. Ellen Sidransky's laboratory]. Two pro-fluorescent substrates were chosen for two screens against a small molecule library. One beta-glucocerebrosidase assay used Resorufin beta-D-Glucopyranoside (Marker Gene Technology Inc.), generating a red fluorescent product. The second assay used Fluorescein di-beta-D-Glucopyranoside, generating a blue fluorescent product. […] The IC50 values of Conduritol B Epoxide, a known glucocerebrosidase inhibitor, were determined to be 87.5 uM and 117 uM, respectively. The use of two difference pro-fluorescent substrates in the screens helped to eliminate false positives. All compounds were screened in a titration series resulting in AC50s (e.g., IC50s or EC50s).
NCGC Assay Protocol Summary: Both enzyme and substrate were diluted in buffer composed of 50mM citric acid/KH2PO4, 10mM sodium taurocholate and 0.01% tween-20 at pH 5.9. The final concentration of the enzyme was 0.2 nM in both assays. The compound library was titrated in 7 to 15 concentrations for the primary screens with a final concentration ranging from 0.6 nM to 50 uM. This particular assay protocol is for the "red" substrate, and it was performed in 1536-well plate format as follows: Red fluorescence substrate assay: 2 uL enzyme 23 nL compound 1 uL substrate (final concentration of 30 uM) Incubate at room temperature (RT) for 20 minutes Read the plate in Viewlux plate reader (Ex=548(7) and Em=600(10)).
Potency is read from the fitted curve at half-maximal effect.

Chain of Lysosomal acid glucosylceramidase (Homo sapiens) (P04062 whole entry, looked up): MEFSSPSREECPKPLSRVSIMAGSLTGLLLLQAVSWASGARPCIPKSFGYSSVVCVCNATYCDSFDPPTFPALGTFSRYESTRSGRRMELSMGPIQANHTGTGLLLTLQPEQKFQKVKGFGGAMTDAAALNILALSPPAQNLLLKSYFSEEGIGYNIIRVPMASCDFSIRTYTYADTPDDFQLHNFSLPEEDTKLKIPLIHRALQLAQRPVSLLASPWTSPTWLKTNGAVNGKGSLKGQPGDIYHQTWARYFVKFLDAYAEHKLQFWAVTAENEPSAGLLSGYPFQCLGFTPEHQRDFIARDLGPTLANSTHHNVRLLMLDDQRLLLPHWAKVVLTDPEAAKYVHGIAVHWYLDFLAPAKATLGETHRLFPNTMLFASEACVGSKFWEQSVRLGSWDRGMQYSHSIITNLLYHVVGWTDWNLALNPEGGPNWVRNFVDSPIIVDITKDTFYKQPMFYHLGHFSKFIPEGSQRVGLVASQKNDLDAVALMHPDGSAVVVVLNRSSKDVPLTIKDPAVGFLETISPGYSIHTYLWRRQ

Structure (SMILES)	Potency
Fc1ccc(N2CCN(Cc3ccc4c(c3)OCO4)CC2)cc1	> 76.9 µM
CC(C)c1ccc(O)c(CN2CCN(c3ccccc3)CC2)c1	10.2 µM (active)
CC(=O)c1c(O)n(C2CCCCCC2)c(=O)[nH]c1=O	> 76.9 µM
CC(=NCC1CCCO1)c1c(O)n(-c2ccccc2)c(=O)[nH]c1=O (stereo not given)	> 76.9 µM
O=C(c1cc(-c2ccncc2)nc2ccccc12)N1CCC2(CC1)OCCO2	> 76.9 µM
